# This excerpt belongs to a sample that is enriched for the strongest signals.
# B1: LFA (Limax flavus) (protein)
# chain: MSVLFLAASFLLLASFELVAAQGCPRQDPGDWIVIQRRLNADVNFYRGWADYKHGFGDLRCNFWLGNEKIHQLTSHGRYKLRVEFTFNNKSYFAEYSTFKILGEADKYKLQVGGYSGNAGDALTFHNGMAFSTNDRDNDADSIDCAKVYHGAWWYKTCHESNLNGKWGSKKYGEGLNWKAKTTFTATATSSLLKIKALK
# Experiments:
# Assay in all cases: glycan array binding signal (z-score within array); higher = stronger binding
# Details in all cases: glycan notation: IUPAC condensed, linker removed
# [1] = molecular target: Fuc(a1-2)Gal(b1-3)GlcNAc(b1-2)Man(a1-3)[Fuc(a1-2)Gal(b1-3)GlcNAc(b1-2)Man(a1-6)]Man(b1-4)GlcNAc(b1-4)GlcNAc
# Outline: (§1)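 Glycan array data came from 3228 arrays in the Consortium for Functional Glycomics database, and only arrays with an available protein sequence were kept. Glycan names were put into IUPAC-condensed notation, and columns mapping to the same glycan were averaged. The binding signal is a within-array Z-score, averaged across arrays of one protein sequence run at different concentrations or buffers and across linkers. A negative Z-score can be read as non-binding.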
# [2] = molecular target: Fuc(a1-2)Gal(b1-3)GlcNAc(b1-3)[Neu5Ac(a2-6)Gal(b1-4)GlcNAc(b1-6)]Gal(b1-4)Glc
# Outline: as §1
# [3] = molecular target: Fuc(a1-2)Gal(b1-4)Fuc(a1-3)]GlcNAc(b1-2)Man(a1-3)[Fuc(a1-2)Gal(b1-4)[Fuc(a1-3)]GlcNAc(b1-2)Man(a1-6)]Man(b1-4)GlcNAc(b1-4)GlcNAc
# Outline: as §1
# [4] = molecular target: Fuc(a1-2)Gal(b1-4)GlcNAc(b1-3)[Fuc(a1-2)Gal(b1-4)GlcNAc(b1-6)]GalNAc
# Outline: as §1
# [5] = molecular target: Fuc(a1-2)[Gal(a1-3)]Gal(b1-4)[Fuc(a1-3)]GlcNAc
# Outline: as §1
# [6] = molecular target: Fuc(a1-2)[GalNAc(a1-3)]Gal(b1-4)GlcNAc(b1-3)Gal(b1-4)GlcNAc
# Outline: as §1
# [7] = molecular target: Fuc(a1-2)[GalNAc(a1-3)]Gal(b1-4)GlcNAc(b1-3)[Fuc(a1-2)[GalNAc(a1-3)]Gal(b1-4)GlcNAc(b1-6)]GalNAc
# Outline: as §1
# [8] = molecular target: Fuc(a1-2)[GalNAc(a1-3)]Gal(b1-4)[Fuc(a1-3)]GlcNAc(b1-3)GalNAc
# Outline: as §1
# [9] = molecular target: Fuc(a1-2)[GalNAc(a1-4)]Gal(b1-4)GlcNAc
# Outline: as §1
# [10] = molecular target: Fuc(a1-3)[Gal(b1-4)]GlcNAc(b1-2)Man(a1-3)[Fuc(a1-3)[Gal(b1-4)]GlcNAc(b1-2)Man(a1-6)]Man(b1-4)GlcNAc(b1-4)[Fuc(a1-6)]GlcNAc
# Outline: as §1
# [11] = molecular target: Fuc(a1-3)[Gal(b1-4)]GlcNAc(b1-3)Gal(b1-4)[Fuc(a1-3)]GlcNAc
# Outline: as §1
# [12] = molecular target: Gal(a1-3)Gal(b1-3)GlcNAc(b1-3)GalNAc
# Outline: as §1
# [13] = molecular target: Gal(b1-3)GlcNAc(a1-3)Gal(b1-4)GlcNAc
# Outline: as §1
# [14] = molecular target: Gal(b1-3)GlcNAc(b1-6)[Gal(b1-3)]GalNAc
# Outline: as §1
# [15] = molecular target: Gal(b1-3)[Fuc(a1-4)]GlcNAc(b1-2)Man(a1-3)[Gal(b1-3)[Fuc(a1-4)]GlcNAc(b1-2)Man(a1-6)]Man(b1-4)GlcNAc(b1-4)[Fuc(a1-6)]GlcNAc
# Outline: as §1
# [16] = molecular target: Gal(b1-4)GlcNAc(b1-2)Man(a1-3)[GlcNAc(b1-4)][Gal(b1-4)GlcNAc(b1-2)Man(a1-6)]Man(b1-4)GlcNAc(b1-4)GlcNAc
# Outline: as §1
# [17] = molecular target: Gal(b1-4)GlcNAc(b1-3)Gal(b1-4)GlcNAc(b1-2)Man(a1-3)[Gal(b1-4)GlcNAc(b1-3)Gal(b1-4)GlcNAc(b1-2)Man(a1-6)]Man(b1-4)GlcNAc(b1-4)GlcNAc
# Outline: as §1
# [18] = molecular target: Gal(b1-4)GlcNAc(b1-3)Gal(b1-4)GlcNAc(b1-3)GalNAc
# Outline: as §1
# [19] = molecular target: Gal(b1-4)GlcNAc(b1-3)Gal(b1-4)GlcNAc(b1-3)[Gal(b1-4)GlcNAc(b1-3)Gal(b1-4)GlcNAc(b1-6)]GalNAc
# Outline: as §1
# [20] = molecular target: Gal3S(b1-3)[Fuc(a1-4)]GlcNAc
# Outline: as §1
# Gal3S(b1-4)Glc = molecular target: Gal3S(b1-4)Glc
# Outline: as §1
# Gal3S4S(b1-4)GlcNAc = molecular target: Gal3S4S(b1-4)GlcNAc
# Outline: as §1
# Gal6S(b1-4)GlcNAc6S = molecular target: Gal6S(b1-4)GlcNAc6S
# Outline: as §1
# GalNAc(a1-3)GalNAc = molecular target: GalNAc(a1-3)GalNAc
# Outline: as §1
# [21] = molecular target: GalNAc(a1-3)GalNAc(b1-3)Gal(a1-4)Gal(b1-4)Glc
# Outline: as §1
# GalNAc(b1-3)Gal = molecular target: GalNAc(b1-3)Gal
# Outline: as §1
# GalNAc3S(b1-4)GlcNAc = molecular target: GalNAc3S(b1-4)GlcNAc
# Outline: as §1
# [22] = molecular target: GlcNAc(b1-3)Gal(b1-4)GlcNAc(b1-2)Man(a1-3)[GlcNAc(b1-3)Gal(b1-4)GlcNAc(b1-2)Man(a1-6)]Man(b1-4)GlcNAc(b1-4)GlcNAc
# Outline: as §1
# [23] = molecular target: GlcNAc(b1-3)Gal(b1-4)GlcNAc(b1-3)Gal(b1-4)GlcNAc(b1-3)Gal(b1-4)GlcNAc(b1-2)Man(a1-3)[GlcNAc(b1-3)Gal(b1-4)GlcNAc(b1-3)Gal(b1-4)GlcNAc(b1-3)Gal(b1-4)GlcNAc(b1-2)Man(a1-6)]Man(b1-4)GlcNAc(b1-4)[Fuc(a1-6)]GlcNAc
# Outline: as §1
# [24] = molecular target: GlcNAc(b1-3)Gal(b1-4)GlcNAc(b1-6)[GlcNAc(b1-3)Gal(b1-3)]GalNAc
# Outline: as §1
# [25] = molecular target: GlcNAc(b1-3)[GlcNAc(b1-4)][GlcNAc(b1-6)]GlcNAc
# Outline: as §1
# [26] = molecular target: GlcNAc(b1-4)GlcNAc(b1-4)GlcNAc(b1-4)GlcNAc(b1-4)GlcNAc
# Outline: as §1
# [27] = molecular target: GlcNAc(b1-4)GlcNAc(b1-4)GlcNAc(b1-4)GlcNAc(b1-4)GlcNAc(b1-4)GlcNAc
# Outline: as §1
# [28] = molecular target: Man(a1-3)[Man(a1-6)]Man(a1-6)[Man(a1-2)Man(a1-3)]Man(b1-4)GlcNAc(b1-4)GlcNAc
# Outline: as §1
# [29] = molecular target: Man(a1-3)[Man(a1-6)]Man(b1-4)GlcNAc(b1-4)[Fuc(a1-6)]GlcNAc
# Outline: as §1
# MurNAc(b1-4)GlcNAc = molecular target: MurNAc(b1-4)GlcNAc
# Outline: as §1
# [30] = molecular target: Neu5Ac(a2-3)Gal(b1-3)GalNAc(b1-4)[Neu5Ac(a2-8)Neu5Ac(a2-3)]Gal(b1-4)Glc
# Outline: as §1
# [31] = molecular target: Neu5Ac(a2-3)Gal(b1-3)GlcNAc(b1-3)Gal(b1-3)GlcNAc
# Outline: as §1
# [32] = molecular target: Neu5Ac(a2-3)Gal(b1-4)GlcNAc(b1-3)Gal(b1-3)GlcNAc
# Outline: as §1
# [33] = molecular target: Neu5Ac(a2-3)Gal(b1-4)GlcNAc(b1-3)Gal(b1-4)GlcNAc(b1-2)Man(a1-3)[Neu5Ac(a2-3)Gal(b1-4)GlcNAc(b1-3)Gal(b1-4)GlcNAc(b1-2)Man(a1-6)]Man(b1-4)GlcNAc(b1-4)GlcNAc
# Outline: as §1
# [34] = molecular target: Neu5Ac(a2-3)Gal(b1-4)GlcNAc(b1-3)Gal(b1-4)GlcNAc(b1-3)Gal(b1-4)GlcNAc(b1-2)Man(a1-3)[Neu5Ac(a2-3)Gal(b1-4)GlcNAc(b1-3)Gal(b1-4)GlcNAc(b1-3)Gal(b1-4)GlcNAc(b1-2)Man(a1-6)]GalNAc
# Outline: as §1
# [35] = molecular target: Neu5Ac(a2-3)[GalNAc(b1-4)]Gal(b1-4)GlcNAc
# Outline: as §1
# [36] = molecular target: Neu5Ac(a2-3)[Neu5Ac(a2-6)]GalNAc
# Outline: as §1
# [37] = molecular target: Neu5Ac(a2-6)Gal(b1-4)GlcNAc
# Outline: as §1
# [38] = molecular target: Neu5Ac(a2-6)Gal(b1-4)GlcNAc(b1-3)Gal(b1-4)GlcNAc(b1-3)[Neu5Ac(a2-6)Gal(b1-4)GlcNAc(b1-3)Gal(b1-4)GlcNAc(b1-6)]GalNAc
# Outline: as §1
# Neu5Ac(a2-6)GalNAc = molecular target: Neu5Ac(a2-6)GalNAc
# Outline: as §1
# [39] = molecular target: Neu5Ac(a2-8)Neu5Ac(a2-3)Gal(b1-3)GalNAc(b1-4)[Neu5Ac(a2-3)]Gal(b1-4)Glc
# Outline: as §1
# [40] = molecular target: Neu5Ac(a2-8)Neu5Ac(a2-8)Neu5Ac(a2-3)[Gal(b1-3)GalNAc(b1-4)]Gal(b1-4)Glc
# Outline: as §1
# [41] = molecular target: Neu5Ac(a2-8)Neu5Ac(a2-8)Neu5Ac(a2-3)[GalNAc(b1-4)]Gal(b1-4)Glc
# Outline: as §1
# Neu5Ac(b2-6)GalNAc = molecular target: Neu5Ac(b2-6)GalNAc
# Outline: as §1
# [42] = molecular target: Neu5Ac9Ac(a2-3)Gal(b1-3)GlcNAc
# Outline: as §1
# [43] = molecular target: Neu5Gc(a2-3)Gal(b1-4)GlcNAc(b1-3)Gal(b1-4)GlcNAc(b1-2)Man(a1-3)[Neu5Gc(a2-3)Gal(b1-4)GlcNAc(b1-3)Gal(b1-4)GlcNAc(b1-2)Man(a1-6)]Man(b1-4)GlcNAc(b1-4)GlcNAc
# Outline: as §1
# [44] = molecular target: Neu5Gc(a2-3)Gal(b1-4)[Fuc(a1-3)]GlcNAc
# Outline: as §1
# [45] = molecular target: Neu5Gc(a2-8)Neu5Gc(a2-3)Gal(b1-4)GlcNAc(b1-3)Gal(b1-4)GlcNAc
# Outline: as §1
binder,measurement,setting,value
B1,glycan array binding signal (z-score),[1],0.702
same,glycan array binding signal (z-score),[2],-0.319
same,glycan array binding signal (z-score),[3],1.54
same,glycan array binding signal (z-score),[4],-0.186
same,glycan array binding signal (z-score),[5],-0.137
same,glycan array binding signal (z-score),[6],-0.192
same,glycan array binding signal (z-score),[7],-0.241
same,glycan array binding signal (z-score),[8],-0.214
same,glycan array binding signal (z-score),[9],3.52
same,glycan array binding signal (z-score),[10],-0.15
same,glycan array binding signal (z-score),[11],-0.217
same,glycan array binding signal (z-score),[12],0.016
same,glycan array binding signal (z-score),[13],-0.103
same,glycan array binding signal (z-score),[14],-0.21
same,glycan array binding signal (z-score),[15],0.669
same,glycan array binding signal (z-score),[16],0.181
same,glycan array binding signal (z-score),[17],2.97
same,glycan array binding signal (z-score),[18],2.68
same,glycan array binding signal (z-score),[19],2.39
same,glycan array binding signal (z-score),[20],-0.306
same,glycan array binding signal (z-score),Gal3S(b1-4)Glc,-0.271
same,glycan array binding signal (z-score),Gal3S4S(b1-4)GlcNAc,-0.218
same,glycan array binding signal (z-score),Gal6S(b1-4)GlcNAc6S,-0.066
same,glycan array binding signal (z-score),GalNAc(a1-3)GalNAc,3.66
same,glycan array binding signal (z-score),[21],13.1
same,glycan array binding signal (z-score),GalNAc(b1-3)Gal,-0.195
same,glycan array binding signal (z-score),GalNAc3S(b1-4)GlcNAc,-0.277
same,glycan array binding signal (z-score),[22],-0.217
same,glycan array binding signal (z-score),[23],0.314
same,glycan array binding signal (z-score),[24],-0.285
same,glycan array binding signal (z-score),[25],-0.405
same,glycan array binding signal (z-score),[26],2.87
same,glycan array binding signal (z-score),[27],5.81
same,glycan array binding signal (z-score),[28],3.26
same,glycan array binding signal (z-score),[29],0.24
same,glycan array binding signal (z-score),MurNAc(b1-4)GlcNAc,-0.363
same,glycan array binding signal (z-score),[30],-0.184
same,glycan array binding signal (z-score),[31],-0.139
same,glycan array binding signal (z-score),[32],-0.206
same,glycan array binding signal (z-score),[33],2.77
same,glycan array binding signal (z-score),[34],4.29
same,glycan array binding signal (z-score),[35],0.019
same,glycan array binding signal (z-score),[36],1.01
same,glycan array binding signal (z-score),[37],-0.176
same,glycan array binding signal (z-score),[38],2.5
same,glycan array binding signal (z-score),Neu5Ac(a2-6)GalNAc,-0.345
same,glycan array binding signal (z-score),[39],-0.229
same,glycan array binding signal (z-score),[40],-0.353
same,glycan array binding signal (z-score),[41],0.236
same,glycan array binding signal (z-score),Neu5Ac(b2-6)GalNAc,-0.284
same,glycan array binding signal (z-score),[42],-0.339
same,glycan array binding signal (z-score),[43],-0.166
same,glycan array binding signal (z-score),[44],-0.306
same,glycan array binding signal (z-score),[45],-0.237

# Source: the supplement of paper PMC8728848
